Source: the OligoGym collection

These sequences were tested against SNCG (assay: pooled miR-30 sensor sort-seq; sequence = guide strand). Conditions: shRNA.
Note: reference of the scale not given here.

With TGGTCTTTTCCACCGCACCCAC as the sequence, how does the sensor-assay potency score (higher = more potent) read?
Its sensor-assay potency score (higher = more potent) is -1.77.

With TTGGATGCCACACCCTCCTGTT as the sequence, how does the sensor-assay potency score (higher = more potent) read?
Its sensor-assay potency score (higher = more potent) is -1.09.

Which sensor-assay potency score (higher = more potent) does the source give for CTGTACAACATTCTCCTTGGTC here?
Its sensor-assay potency score (higher = more potent) is -1.03.

Which sensor-assay potency score (higher = more potent) does the source give for TTGGTCTTCTCGGCCACTGAGG here?
The sensor-assay potency score (higher = more potent) was -1.32.

Which sensor-assay potency score (higher = more potent) does the source give for TGCTTGGTCTTTTCCACCGCAC here?
The sensor-assay potency score (higher = more potent) was -1.01.

For TGGTCTTCTCAGCTGCTTCCGT, which sensor-assay potency score (higher = more potent) is on record?
Its sensor-assay potency score (higher = more potent) is -1.23.

How did the sensor-assay potency score (higher = more potent) turn out when ACAACATTCTCCTTGGTCTTGG was run?
Its sensor-assay potency score (higher = more potent) is -0.611.

These sequences were tested against SNN in the same assay as above. Conditions: shRNA.

TCTCCTCGTCCTCTGACTGGCT was tested. Which sensor-assay potency score (higher = more potent) did it give?
Its sensor-assay potency score (higher = more potent) is -0.606.

TCCTCGTCCTCTGACTGGCTGA was tested. Which sensor-assay potency score (higher = more potent) did it give?
The sensor-assay potency score (higher = more potent) was -1.43.

Which sensor-assay potency score (higher = more potent) does the source give for TTGGCCTTTCTCTCCACGCACG here?
The sensor-assay potency score (higher = more potent) was -1.27.

TTCTCTCCACGCACGGTCCCTT was tested. Which sensor-assay potency score (higher = more potent) did it give?
The sensor-assay potency score (higher = more potent) was -1.08.

Which sensor-assay potency score (higher = more potent) does the source give for TCAGCTTGGCCTTTCTCTCCAC here?
The sensor-assay potency score (higher = more potent) was -0.343.

For TCCTCTGACTGGCTGATGCGCT, which sensor-assay potency score (higher = more potent) is on record?
The sensor-assay potency score (higher = more potent) was -1.54.

How did the sensor-assay potency score (higher = more potent) turn out when TTACAGTAGTAGCTCCATCAAA was run?
The sensor-assay potency score (higher = more potent) was -1.39.

How did the sensor-assay potency score (higher = more potent) turn out when AATGAGGATGACGATGACTGTG was run?
The sensor-assay potency score (higher = more potent) was -0.905.

For TGACTGGCTGATGCGCTGCAGC, which sensor-assay potency score (higher = more potent) is on record?
The sensor-assay potency score (higher = more potent) was -1.74.

With TTGGGAGTCATCAGCTTGGCCT as the sequence, how does the sensor-assay potency score (higher = more potent) read?
Its sensor-assay potency score (higher = more potent) is -0.835.

For ATGACGATGACTGTGACCACGC, which sensor-assay potency score (higher = more potent) is on record?
Its sensor-assay potency score (higher = more potent) is -0.588.

How did the sensor-assay potency score (higher = more potent) turn out when TTTCTCTCCACGCACGGTCCCT was run?
Its sensor-assay potency score (higher = more potent) is -1.1.
